Compounds with a hit are over-represented: about 14% of the library has one in this group of screens.
HCMV antiviral: qHTS Assay for inhibitors of the human cytomegalovirus (HCMV); activity change, negative = inhibition, % at 57.5 µM; AID 1259415, 2018; HFF cells, HCMV-luciferase reporter, 72 h; hits give low values; 410,000 tested, 4.5% active; in the data active = activity change below about -60%; inconclusive = no clear call, values can overlap the other calls; inactive = above about -39%
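Two-dose cell screen: HFF monolayers treated with compounds and infected with luciferase-expressing HCMV at 1 PFU/cell, 72 h at 37C, then lysed for luciferase measurement.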
Pf growth 96h: Primary qHTS for delayed death inhibitors of the malarial parasite plastid, 96 hour incubation. AID 504834, 2011. Potency, µM (series often up to 28.7 µM), for the others: top-dose activity change, negative = inhibition, most hits filed as inhibitors. 320,000 tested, 6.9% active. P. falciparum luciferase reporter growth, 96 h; note: potency is the fitted concentration of half-maximal effect
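Plates of compound plus infected erythrocytes (2% hematocrit, 0.05% parasitemia final) incubate 96 hours, 37 C, 5% CO2. Detection reagent added; reduced luminescence from the parasites' luciferase reporter flags inhibition.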
Pf growth 48h: Primary qHTS for delayed death inhibitors of the malarial parasite plastid, 48 hour incubation; P. falciparum luciferase growth in erythrocytes, 48 h; Potency, µM (top dose mostly 28.7 µM), for the others: at the highest dose activity change, negative = inhibition, usual class: inhibitors; 310,000 tested, 5.9% active; AID 504832, 2011; note: potency is the fitted concentration of half-maximal effect
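Compounds are pin-transferred into medium, infected erythrocytes (2% hematocrit, 0.1% parasitemia final) are added, and plates sit one parasite generation at 37 C in 5% CO2. Detection reagent is then added and luminescence measured.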
Marburg entry inh: qHTS for inhibitors of binding or entry into cells for Marburg Virus; Potency, µM (series often up to 37.8 µM), inactives show top-dose activity change, negative = inhibition, actives largely listed as inhibitors; 300,000 tested, 1.8% active; Marburg virus pseudotyped entry inhibition, cell reporter; calls by dose curve; tested in HEK293 cells; note: potency is the fitted concentration of half-maximal effect
Lassa entry inh: qHTS for Inhibitors of binding or entry into cells for Lassa Virus; 300,000 tested, 1.2% active; Lassa virus pseudotype entry inhibition, cell reporter; Potency, µM (top dose mostly 37.9 µM), for the others: at the highest dose activity change, negative = inhibition, most hits filed as inhibitors; calls by dose curve; tested in HEK293 cells; note: potency is the fitted concentration of half-maximal effect; nearly all actives have a fitted effect of over 50% in size
HCV inhibitor: qHTS Assay for Inhibitors of Hepatitis C Virus (HCV); 340,000 tested, 3.4% active; Huh7.5.1 HCVcc-Cre infection, luciferase reporter, 44 h; Potency, µM (series often up to 41.8 µM), without a hit: at the highest dose activity change, negative = inhibition, hits mostly inhibitors; note: potency is the fitted concentration of half-maximal effect
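After 44 h co-culture of compound, cells and HCVcc-Cre (~0.5 moi), substrate is added for 15 min at room temperature and luciferase measured over 15 sec. Cells were seeded at 1,000/well and pre-cultured 4 h.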
An asterisk follows results filed as active; u = inconclusive; x = no result shown; [ ] = remark or other dose. Unless noted, calls come from the whole dose curve; as a rule, active = well fitted inhibition curve with a large enough effect; inconclusive = small, poorly fitted or top-dose-only effect, or another doubt; inactive = no such curve, though single readings can be large or run the other way. % is set by controls: 0 for no effect and ±100 for the full control effect.

SMILES	HCMV antiviral	Pf growth 96h	Pf growth 48h	Marburg entry inh	Lassa entry inh	HCV inhibitor
COC(=O)CSc1cccc2c1C(=O)CC2c1ccccc1 (stereo not drawn)	2	-20%	14%	x	x	-5%
CCCOc1cccc(-c2cc(C(=O)N/N=C/c3ccccn3)c3ccccc3n2)c1	-113*	9.3µM*	12µM*	u	u	u
CC(=O)c1ccc(NC(=O)CCCN2C(=O)COc3ccc(C)cc32)cc1	20	u	-5%	15%[46.1 µM]	0%[46.1 µM]	-14%
Cc1nnc2sc(SCc3ccc(Cl)cc3)nn2c1=O	-21	1µM*	u	u	u	9%
Nc1nc(Nc2ccc(Cl)cc2)nc2ccccc12	105	u	x	u	u	-8%
CCOc1cc(C(=O)NC(C)C2CCCO2)cc(OCC)c1OCC (stereo not drawn)	-4	12µM*	41%[1.15 µM]	-2%	-19%	6%
CCOc1cccc(=NC2CCCCC2)c2c(C)n(C)c(C)c12	-110*	u	1.9µM*	u	-25%	u
COc1cc(-c2noc(-c3ccc(NC4CCCC4)c([N+](=O)[O-])c3)n2)cc(OC)c1OC	6	x	x	-2%[46.1 µM]	25%[46.1 µM]	x
COc1ccc2c(c1)C=C([C@@H]1C[C@H]3CN(c4ccccc4)C(=O)[C@]34CCCN14)CO2	-14	u	1.5µM*	u	11%	-6%
Cc1cc(C)nc(NC(N)=NCCc2c[nH]c3ccccc23)n1	-97*	22%	u	u	-17%[46.1 µM]	10µM*
COc1ccccc1N1CCN(C2CCCN(Cc3ccc(Cl)cc3)C2)CC1 (stereo not drawn)	6	13µM*	-16%	u	-26%[46.1 µM]	u
Cc1nonc1OCCCNc1ccc([N+](=O)[O-])cc1Cl	-78*	-23%	0%	13%[46.1 µM]	5%	10%
CC(=O)Nc1cccc(C(=O)/C=C/c2ccc(/C=C/C(=O)c3cccc(NC(C)=O)c3)cc2)c1	-88*	9.3µM*	2.9µM*	x	x	u
CCn1c(COc2ccc(Cl)cc2)nnc1SCc1nc2ccccc2[nH]1	u	u	u	u	0%	u
Nc1nc2[nH]cc(CCc3ccc(C(=O)NC(CCC(=O)O)C(=O)O)cc3)c2c(=O)[nH]1 (stereo not drawn)	x	1.3µM*	0.67µM*	x	x	x
COc1ccc(-c2ccc3c(N)c(C(=O)Nc4ccc(C)cc4C)sc3n2)cc1OC	-19	x	x	u	-2%[46.1 µM]	x
CC1(C(=O)Nc2ccc3c(c2)OCCO3)CN(S(C)(=O)=O)CC(=O)N1Cc1cccs1 (stereo not drawn)	0	x	x	x	x	x
Cc1cc(NC(=O)CSc2nc(=O)cc(N)n2-c2ccc(Cl)cc2)no1	-64*	u	1%	-1%[46.1 µM]	-4%[46.1 µM]	12%
CN(C)c1ccc(C2CC(c3ccccc3)=Nc3nc(-c4ccccc4)cn32)cc1 (stereo not drawn)	x	5.2µM*	8.3µM*	u	7%	3%
C[C@@H]1CC[C@H]2C(=O)O[C@H](COc3ccc(C(C)(C)C)cc3)CN2[C@@H]1c1ccc(Br)cc1	x	x	x	u	-27%[14.3 µM]	x
CN1CCN(S(=O)(=O)c2ccc(-c3ccc(S(=O)(=O)N4CCN(C)CC4)cc3)cc2)CC1	x	-11%	12%	-5%	x	x
Cc1noc(C)c1-c1ccc(C(=O)NCc2cccs2)c2occc12	48	x	x	x	x	x
CN(C)CCCNC(=S)N(Cc1cccs1)Cc1cc2cc3c(cc2[nH]c1=O)OCCO3	-4	-8%	u	23µM*	u	2.5µM*
COc1cccc(-c2cc3c(Nc4cccnc4)nccc3n2C)c1	-10	x	x	x	x	x
O=C(O)C12C[C@H]3C[C@@H](C1)CC(n1ncc(N4CCN(c5ccccc5)CC4)c(Cl)c1=O)(C3)C2	-33	u	u	0%	12%	10%
SMILES	HCMV antiviral	Pf growth 96h	Pf growth 48h	Marburg entry inh	Lassa entry inh	HCV inhibitor
CC(C)Oc1ccc(CN2CCC2(C)C(=O)Nc2cnc3ccccc3c2)cc1 (stereo not drawn)	-40	x	x	x	x	x
COc1ccc(Cn2ccnc2SCC(=O)NCc2ccccc2)cc1	68	x	x	x	-28%[46.1 µM]	x
Cc1ccccc1-n1c(C)nnc1SCc1cc(=O)oc2ccc3ccccc3c12	21	15µM*	10%	2%	-16%	u
CCOc1ccc(NS(=O)(=O)c2ccc(NC(=S)NC(=O)CC(C)C)cc2)cc1	-1	u	x	-21%	u	11µM*
Cc1onc(-c2ccccc2Cl)c1C(=O)NCc1cccnc1	-7	x	6%	1%	8%	u
COc1ccccc1NC(=S)N(Cc1ccco1)Cc1cc2cc(C)cc(C)c2[nH]c1=O	u	-17%	3.3µM*	u	u	u
CN(CCC#N)Cc1cc(=O)oc2ccc3ccccc3c12	-62*	u	-13%	-15%[46.1 µM]	21%[46.1 µM]	-30%
O=C(O)c1cc(N2N=C(C(F)(F)F)/C(=C/C=C/c3ccco3)C2=O)ccc1Cl	-90*	u	42%	u	-11%	-14%
C[n+]1ccc(/C=C/c2cccs2)cc1	0	2.3µM*	2.9µM*	x	x	u
O=C(N/N=C/c1cc([N+](=O)[O-])ccc1O)c1cccc2ccccc12	-112*	27%	13µM*	x	x	x
COc1cc(C(C)=O)ccc1OCC(=O)N(CCC1=CCCCC1)c1c(N)n(Cc2ccccc2)c(=O)[nH]c1=O	14	u	u	29%	-15%	16%
CCOCOCc1cc(OC(C)C)ccc1N1C(=O)C[C@@H](C(=O)OC)[C@H]1c1ccc(OC(C)C)c(OC)c1	-6	x	x	x	x	x
COc1ccc(CNC(=O)Nc2cccc(Cl)c2)cc1	x	10µM*	71%	5%[46.1 µM]	4%[46.1 µM]	11%
CC1(C)Cc2c(sc(NC(=O)COc3ccc(Cl)cc3Cl)c2C(N)=O)C(C)(C)N1	25	u	10µM*	u	0%[46.1 µM]	1%
Cc1cccc(C2=NC(C(F)(F)F)(C(F)(F)F)c3c(n(-c4ccc(F)cc4)c(=O)[nH]c3=O)N2)c1	u	12µM*	13µM*	u	u	u
CC1CC(C)CN(C(=O)Cn2c(=O)oc3cc(S(=O)(=O)N4CCCC4)ccc32)C1 (stereo not drawn)	-21	12µM*	u	x	x	8%
Cc1ccc(N2CC(NC(=O)/C=C\c3ccc4c(c3)OCO4)CC2=O)cc1C (stereo not drawn)	113	x	x	x	-21%[46.1 µM]	x
COc1cc(C(=S)N2CCCCC2)ccc1OCC(=O)N1CCCC1	56	u	5%	0%	9%	16%
COc1ccc(NC(=O)c2ccc(COc3ccccc3Br)o2)c(OC)c1	-11	x	x	x	x	u
O=c1c(-c2ccccc2)coc2c(CN3CCCCC3)c(O)ccc12	-25	u	u	x	x	1%

Screening results from PubChem BioAssay.
